In the library only some 3.4% were active in any assay of this set; here they are far more common.
TEAD-YAP inh: TEAD-YAP interaction inhibition; HEK-TIYL cells, TEAD-Gal4/YAP UAS-luciferase luminescence; inhibition, % at 9.12 µM; hit rate 1.4% among 640,000; AID 1259422; in the data active = inhibition above about 32%;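 also: 0% = median of test compound wells and 100% = reference inhibitor wells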
FBW7 activator: human FBW7 E3 ligase activation, primary screen; Q969H0; AlphaScreen FBW7–phospho-cyclin E peptide binding, activator screen; normalized activity (activation), % at 26.1 µM; hit rate 0.13% among 650,000; in the data active = normalized activity above about 1.9%;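 also: purified mutant Fbw7 with reduced substrate affinity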
MITF inh: human MITF inhibition, primary screen | O75030 | AlphaScreen MITF homodimerization, bead proximity signal | inhibition, % at 2.6 µM | hit rate 0.91% among 650,000; in the data active = inhibition above about 50%;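 also: 0% = vehicle wells with protein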
GPR151 activ: activates the human receptor GPR151. AID 1508602. hit rate 1% among 650,000. PathHunter beta-arrestin GPR151 cells, luminescence. Q8TDV0. activation, % at 11.2 µM; in the data active = activation above about 4.9%;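 also: 0% = median of compound wells and 100% = cells with positive control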
Target sequence (Q8TDV0 whole entry, looked up): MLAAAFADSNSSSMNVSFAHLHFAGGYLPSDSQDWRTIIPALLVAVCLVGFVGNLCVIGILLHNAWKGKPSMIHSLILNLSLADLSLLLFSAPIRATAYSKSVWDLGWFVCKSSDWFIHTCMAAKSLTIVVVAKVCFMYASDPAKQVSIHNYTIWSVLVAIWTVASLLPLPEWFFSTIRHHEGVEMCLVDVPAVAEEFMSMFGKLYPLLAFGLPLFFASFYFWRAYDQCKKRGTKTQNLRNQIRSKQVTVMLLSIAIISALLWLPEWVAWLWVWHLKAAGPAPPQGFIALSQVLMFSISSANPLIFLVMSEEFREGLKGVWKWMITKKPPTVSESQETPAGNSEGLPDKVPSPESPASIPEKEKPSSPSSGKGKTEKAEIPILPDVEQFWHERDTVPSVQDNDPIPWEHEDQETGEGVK
Starred values were filed as active, the others as inactive.

Results for O=C(/C=C/c1ccccc1)Nc1sc2c(c1C(=O)O)CCCC2 ?
TEAD-YAP inh: 49*; FBW7 activator: 0; MITF inh: 3; GPR151 activ: 0

Results for COc1cccc(NC(=O)CN(Cc2ccccc2)S(=O)(=O)c2ccc(Br)cc2)c1 ?
TEAD-YAP inh: 0; FBW7 activator: 0; MITF inh: 10; GPR151 activ: 1

Results for O=C1CCCN1CCCNc1nc(Nc2ccc(-n3ccnc3)cc2)nc2c1ncn2-c1ccsc1 ?
TEAD-YAP inh: 61*; FBW7 activator: 0; MITF inh: 9; GPR151 activ: 1

What do the screens show for `C=CCn1c(SCC(=O)Nc2ccccc2)nnc1-c1ccccc1O`?
TEAD-YAP inh: 33*; FBW7 activator: 0; MITF inh: -4; GPR151 activ: -1

How did O=[N+]([O-])c1cc(CN2CCCCC2)c(O)c2ncccc12 do in these assays?
TEAD-YAP inh: 4; FBW7 activator: -1; MITF inh: 73*; GPR151 activ: -2

Results for CCOc1ccccc1N(C)S(=O)(=O)c1ccc2[nH]cc(C(=O)NCc3cccnc3)c(=O)c2c1 ?
TEAD-YAP inh: 63*; FBW7 activator: 0; MITF inh: 15; GPR151 activ: 0

What do the screens show for `O=C(NCCc1ccccc1)c1ccc(OC2CCN(C(=O)C3CC3)CC2)cc1`?
TEAD-YAP inh: -10; FBW7 activator: 0; MITF inh: -7; GPR151 activ: 0

What do the screens show for `NC(N)=NC(N)=Nc1cccc([N+](=O)[O-])c1`?
TEAD-YAP inh: -4; FBW7 activator: 0; MITF inh: 5; GPR151 activ: 1

What do the screens show for `CCN(CC)C(=O)C1CCCN(c2nc(NCc3cccc(C(F)(F)F)c3)c3[nH]cnc3n2)C1` (centres undefined)?
TEAD-YAP inh: 5; FBW7 activator: 0; MITF inh: -1; GPR151 activ: 2

How did CCC1(c2ccccc2)NC(=S)N(c2ccc(Br)cc2)N1 (centres undefined) do in these assays?
TEAD-YAP inh: -11; FBW7 activator: 0; MITF inh: -9; GPR151 activ: 0

What do the screens show for `Cc1ccc(NC(=S)N(Cc2ccccc2)Cc2cccs2)cc1C`?
TEAD-YAP inh: 57*; FBW7 activator: 0; MITF inh: -7; GPR151 activ: 1

Results for CCOC(=O)c1cnc2c(OC)cccc2c1NCc1ccco1 ?
TEAD-YAP inh: 46*; FBW7 activator: 0; MITF inh: -5; GPR151 activ: -1

What do the screens show for `NC(=O)CSc1nnc(-c2ccc3c(c2)OCO3)o1`?
TEAD-YAP inh: 45*; FBW7 activator: 0; MITF inh: 1; GPR151 activ: -2

What do the screens show for `COc1ccc(C)cc1NC(=O)Cc1c(C(=O)O)n(C)c2ccccc12`?
TEAD-YAP inh: 5; FBW7 activator: 0; MITF inh: 18; GPR151 activ: 1

What do the screens show for `CCc1ccc(N2CC(C(=O)NCC(C)(C)CNC(=O)C3CC(=O)N(c4ccc(CC)cc4)C3)CC2=O)cc1` (centres undefined)?
TEAD-YAP inh: 9; FBW7 activator: 4.5*; MITF inh: 13; GPR151 activ: -1

What do the screens show for `CCOc1ccccc1N1CCN(C(=O)C2CCN(Cc3ccccc3O)CC2)CC1`?
TEAD-YAP inh: 9; FBW7 activator: 0; MITF inh: 62*; GPR151 activ: -1

How did CCOc1ccccc1C(=O)Nc1cc(Cl)ccc1C(=O)O do in these assays?
TEAD-YAP inh: 1; FBW7 activator: 0; MITF inh: -9; GPR151 activ: 1

Results for Nc1c(C(=O)NCc2ccccc2)nnn1Cc1cccc(F)c1 ?
TEAD-YAP inh: 3; FBW7 activator: 1; MITF inh: 25; GPR151 activ: -1

How did Cc1cc(N(C)C)nc(NCCNC(=O)C(C)(C)Oc2ccc(Cl)cc2)n1 do in these assays?
TEAD-YAP inh: 32*; FBW7 activator: 1; MITF inh: 9; GPR151 activ: -2

How did COc1ccc(-n2nc3c(c2NC(=O)c2cc([N+](=O)[O-])ccc2Cl)CSC3)cc1 do in these assays?
TEAD-YAP inh: 61*; FBW7 activator: 0; MITF inh: 13; GPR151 activ: 2

How did COc1cccc(NC(=O)N(Cc2nnc3n2CCCCC3)c2cc(C)cc(C)c2)c1 do in these assays?
TEAD-YAP inh: -6; FBW7 activator: 0; MITF inh: 12; GPR151 activ: -2

Results for CCc1ccc2c(c1)NC(=O)C2(C)Cc1cccc(C(=O)OC)c1 (centres undefined) ?
TEAD-YAP inh: 44*; FBW7 activator: 0; MITF inh: 2; GPR151 activ: 1

What do the screens show for `Cc1ccc(S(=O)(=O)N2CCCC2CNC(=O)C(=O)NC2CCCCCC2)cc1` (centres undefined)?
TEAD-YAP inh: 10; FBW7 activator: 0; MITF inh: 3; GPR151 activ: 1

Results for CN(/N=C/c1ccc(F)cc1)C1=NS(=O)(=O)c2ccccc21 ?
TEAD-YAP inh: -15; FBW7 activator: 0; MITF inh: 14; GPR151 activ: 0

Results for CCc1ccc(Nc2nnc(-c3cc4ccc(O)cc4oc3=O)s2)cc1 ?
TEAD-YAP inh: 34*; FBW7 activator: 0; MITF inh: -1; GPR151 activ: 2

Compound activity (PubChem)
